Test results: the supplement of paper PMC12636033
± gives the standard deviation of the averaged measurements. The full ranking holds about 33,000 sequences; the median of “E-score (rank enrichment, -0.5 to 0.5)” is about -0.0075, and the highest 2% start at about 0.23. Shown is part of a subset that was picked to be rich in the highest values.

System: WT Max(13-93) synthetic (M65Nle)
Assay: PBM 8-mer E-score (E-score (rank enrichment, -0.5 to 0.5)); higher = stronger preferential binding
Description: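 Protein binding microarray (universal PBM chip covering all 10-mers in fixed probe flanks) with chemically synthesized human Max(13-93) bHLH-LZ analogs (not full-length Max) bearing noncanonical residues (hArg, Tha, Aib, Nle at 65) and aromatic Cys staples. Read-out per 8-mer (and its reverse complement): E-score (rank-based enrichment, -0.5 to 0.5) and Z-score of median probe intensity.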

| Sequence | PBM 8-mer E-score |
| --- | --- |
| ACGTGAAT | 0.239 ± 0.066 |
| CCGTGGCC | -0.112 ± 0.013 |
| ACATAATC | 0.111 ± 0.029 |
| AAATATGT | 0.124 ± 0.078 |
| GTCTTTAA | 0.0691 ± 0.12 |
| ATAGGTAA | 0.0523 ± 0.015 |
| AAGTGGCT | 0.0496 ± 0.069 |
| ATCGTGTA | 0.0318 ± 0.041 |
| TTATTGAA | 0.254 ± 0.0091 |
| GCTGGCCA | -0.0533 ± 0.076 |
| TGTAAGAA | 0.12121 ± 1.4e-05 |
| CCCTCCTC | -0.0364 ± 0.059 |
| GCGTGTAA | 0.18 ± 0.091 |
| ACGTGTCC | 0.243 ± 0.037 |
| AAGATAAC | 0.266 ± 0.045 |
| CAACCACG | 0.301 ± 0.041 |
| AACCATTA | 0.318 ± 0.052 |
| CATGTCCA | 0.124 ± 0.026 |
| CGCGGTTA | -0.0113 ± 0.021 |
| GGATGACA | -0.00576 ± 0.064 |
| GACAGTAC | 0.0423 ± 0.12 |
| GAGCTGGA | -0.13 ± 0.0049 |

| Sequence | PBM 8-mer E-score |
| --- | --- |
| TTTATAAA | 0.176 ± 0.057 |
| ATTAGGCG | -0.0541 ± 0.021 |
| CGCACGCG | 0.167 ± 0.051 |
| ACCATACA | 0.0446 ± 0.2 |
| ATAATACG | 0.179 ± 0.092 |
| GGCAGACC | -0.189 ± 0.022 |
| GAGGAAAA | 0.113 ± 0.23 |
| ACATTGTG | 0.26 ± 0.054 |
| TGTTTTAA | 0.115 ± 0.0028 |
| ATAATCAC | 0.04 ± 0.043 |
| AACGCGTA | 0.0664 ± 0.023 |
| ATATAAAA | 0.257 ± 0.14 |
| TCGCTACA | -0.0172 ± 0.075 |
| ATAACATC | 0.187 ± 0.028 |
| AGGTGGAT | 0.0366 ± 0.1 |
| AGTCGGTC | -0.181 ± 0.0094 |
| ATAGACAA | 0.1094 ± 0.00018 |
| CCAAACAC | 0.242 ± 0.076 |
| GCATTTTA | 0.16 ± 0.072 |
| ACGGGCTG | -0.16 ± 0.005 |
| AAAACATG | 0.28 ± 0.024 |
| CCAGGAGC | -0.312 ± 0.0027 |

| Sequence | PBM 8-mer E-score |
| --- | --- |
| CGTTTTGA | -0.0368 ± 0.12 |
| ACATGTCC | 0.212 ± 0.03 |
| ACACATGG | 0.357 ± 0.034 |
| ACAAAAAT | 0.111 ± 0.084 |
| ACAATCAC | 0.28 ± 0.016 |
| AAACCACA | 0.223 ± 0.0085 |
| GTACCAAA | 0.104 ± 0.08 |
| CCGCCGCG | -0.0114 ± 0.016 |
| ATTAAGTA | 0.259 ± 0.051 |
| CACATGTG | 0.435 ± 0.007 |
| AGATGTAA | 0.114 ± 0.043 |
| GATGAATA | 0.272 ± 0.022 |
| CCGCCGAA | -0.156 ± 0.022 |
| CCCTTTGC | -0.0228 ± 0.044 |
| GTAGGTAA | 0.232 ± 0.042 |
| AACGTTCT | 0.0268 ± 0.08 |
| GGATAAAA | 0.116 ± 0.12 |
| CCGTGTGC | -0.0611 ± 0.063 |
| ACCTATCT | 0.211 ± 0.065 |
| CGTGCCGC | 0.0425 ± 0.15 |
| ACATTGTC | 0.19 ± 0.033 |
| CCCGGAGC | -0.218 ± 0.06 |

| Sequence | PBM 8-mer E-score |
| --- | --- |
| GACTAAAA | -0.0397 ± 0.075 |
| GCAATCAC | 0.0355 ± 0.036 |
| ATATTACC | 0.267 ± 0.029 |
| CTCATTAA | 0.204 ± 0.07 |
| ATACTGTG | 0.012 ± 0.036 |
| AAGCATAC | 0.105 ± 0.023 |
| CATGCTGA | 0.169 ± 0.029 |
| CCACATCG | -0.114 ± 0.056 |
| CAGAGTGC | -0.201 ± 0.058 |
| ACGTGCTA | 0.311 ± 0.019 |
| AACGTGAC | 0.205 ± 0.016 |
| ATGTAAAT | 0.224 ± 0.021 |
| ATCTGATC | -0.138 ± 0.17 |
| AGCACAGC | -0.163 ± 0.16 |
| AATTATAC | 0.1451 ± 0.00023 |
| ACGGTCCA | -0.222 ± 0.021 |
| CAACAACA | 0.237 ± 0.027 |
| GTCATCAA | 0.0407 ± 0.073 |
| AAATGACA | 0.248 ± 0.04 |
| AATGCAGG | 0.087 ± 0.07 |
